# Experimental data reported in PubChem BioAssay (NCI).
# Compounds without any hit were thinned out: in the full panel of roughly 79,000, 15% have a hit. A number with no mark means an inactive call. Cut-off read from the data, not from the text of the source: active = growth inhibition above about 70%; inactive = the rest.
# Assay: NCI Yeast Anticancer Drug Screen. Data for the mlh1 rad18 strain (AID 175)
# Settings: S. cerevisiae mlh1 rad18 strain growth inhibition; at 50.0 µM; hits give high values
# Procedure, shortened: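 Vehicle-treated cultures served as the reference for growth inhibition in a yeast strain carrying DNA damage repair alterations exposed to each compound.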
row,Compound,growth inhibition [%]
1,COC1OC(CO)C(O)C2OCCOCCOC3C(OC)OC(CO)C(O)C3OCCOCCOC12 (stereo not drawn),18.5
2,CCCN(CCC)CCCCCCCCN,16.2
3,[O-][n+]1c(CN2CCCCC2)nc2cccc3c2c1-c1ccccc1-3,13.1
4,COC(=O)C1OC(O[C@H]2CC[C@]3(C)[C@H]4CC=C5[C@@H]6CC(C)(C)CC[C@]6(C(=O)OC6OCC(O)C(O)C6OC6OC(C)C(OC7OCC(O)C(O)C7O)C(OC7OCC(O)(CO)C7O)C6O)[C@H](O)C[C@@]5(C)[C@]4(C)CC[C@H]3C2(C)C)C(O)C(O)C1O (stereo partly drawn),10.3
5,CC(C)(C)C(O)CC(O)(C(F)(F)F)C(F)(F)F (stereo not drawn),-1.9
6,OC(c1ccncc1)(c1ccc(Cl)cc1)c1cccs1 (stereo not drawn),7.7
7,O=C(C[n+]1ccncc1)c1ccc2c(c1)CCCC2,20.5
8,COC(=O)C1(C2CCc3cc(OC)ccc3C2=O)NC(=S)NC(=O)C1C#N (stereo not drawn),-6.65
9,N#C/C(=C\c1cc(Br)cc(Br)c1O)c1ccc([N+](=O)[O-])cc1,-2.6
10,N#CC(CCc1ccccc1)(c1ccccc1)c1ccccc1,-15.7
11,CCOC(=O)c1nc2ccc(C(F)(F)F)cc2nc1NCc1ccc(F)cc1,-48.2
12,CN(C)CCNC1=CC(=O)c2nc3ccccc3c3ccnc1c23,27.4
13,C[C@H](CCc1nc(C#N)c(N)o1)[C@H]1CC[C@H]2[C@@H]3[C@@H](O)CC4C[C@@H](O)CC[C@]4(C)[C@H]3C[C@@H](O)[C@]12C (stereo partly drawn),-2.85
